Sm TGR block: qHTS Assay for the Inhibitors of Schistosoma Mansoni Peroxiredoxins | Schistosoma mansoni thioredoxin glutathione reductase (TGR), Q962Y6 | purified TGR, DTNB reduction, TNB absorbance 405 nm | Potency, µM (highest dose often 114 µM), hits mostly inhibitors | actives 3% (n = 360,000) | AID 485364, 2010; active = well fitted inhibition curve with a large enough effect; inconclusive = small, poorly fitted or top-dose-only effect; inactive = no such curve, though single readings can be large or run the other way; note: nearly all actives have a fitted effect of over 60% in size
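First, TGR (20 nM dispensed) and NADPH were mixed with compound. Second, a 15 min room-temperature incubation followed. Third, further NADPH and then DTNB were added to start the reaction. Finally, TNB absorbance was monitored kinetically.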
SARS PLP yeast: qHTS of Yeast-based Assay for SARS-CoV PLP | S. cerevisiae expressing SARS-CoV PLpro, growth rescue | Potency, µM (doses to about 32.9 µM), most hits filed as activators | actives 0.19% (n = 330,000); calls by dose curve; note: nearly all actives have a fitted effect of over 55% in size
A number is an active result. Rows were chosen to be rich in hits. Some 3% of all compounds tested hit in one or more screens of this group.

Cc1ccc(CNC(=O)c2ccc(CS(=O)(=O)Cc3ccc(C)cc3)o2)cc1 was read as Sm TGR block inactive.
`Cc1ccc(S(=O)(=O)Cn2nnnc2C(C(C)C)N2CCN(Cc3ccco3)CC2)cc1` (centres undefined) gave Sm TGR block inactive and SARS PLP yeast inactive.
`O=C(NC(=S)NC1CCCCC1)c1ccc(F)cc1` gave Sm TGR block 28µM and SARS PLP yeast inactive.
For O=C(Nc1nc2c(s1)CN(Cc1ccccc1)CC2)C1CCCC1 the results were Sm TGR block inconclusive and SARS PLP yeast inactive.
`Cc1ccccc1S(=O)(=O)Cc1ccc(C(=O)N(C)C2CCCCC2)o1` gave Sm TGR block 25µM and SARS PLP yeast inactive.
Screening COc1ccc(C(=O)N2c3nc(-c4ccco4)nn3C3(CCCCC3)[C@@H]3CCCC[C@@H]32)cc1OC returned Sm TGR block 11.2µM.
`CCOc1cc(C2C(C#N)=C(N)SC(N)=C2C#N)ccc1OCCN1CCOCC1` gave Sm TGR block 22µM and SARS PLP yeast inactive.
COc1ccc(OC(=O)COc2ccc(C)cc2)cc1 was read as Sm TGR block inactive and SARS PLP yeast inactive.
Cc1ccc(-c2nn3c(C)nnc3s2)cc1NC(=O)c1ccc(Br)o1 was read as Sm TGR block 50µM and SARS PLP yeast inactive.
`COCCCn1c(SCC(=O)Nc2ccc3c(c2)OCCO3)nnc1-c1ccoc1C` gave Sm TGR block inactive and SARS PLP yeast inactive.
CCOc1cccc2cc(C(=O)Oc3ccc(OC)cc3)c(=O)oc12 was read as Sm TGR block 40µM and SARS PLP yeast inactive.
`COc1ccc2c(C(=O)CCl)c[nH]c2c1` gave Sm TGR block 4.47µM and SARS PLP yeast inactive.
CC(C)Nc1nc(NC(C)C)nc(N(C#N)C(C)C(=O)N(C)C)n1 (centres undefined) was read as Sm TGR block 40µM and SARS PLP yeast inactive.
`O=c1c(S(=O)(=O)c2cccc(Cl)c2)cn(Cc2ccccc2)c2cc(N3CCOCC3)c(F)cc12` gave Sm TGR block inactive.
COc1ccc(CCNC(=O)CSc2nc3[nH]ncc3c(=O)n2-c2ccccc2Br)cc1OC was read as Sm TGR block inactive and SARS PLP yeast inactive.
`CCOC(=O)C1=C(C)N=c2s/c(=C3/C(=O)Nc4ccccc43)c(=O)n2C1c1ccc(C)cc1` (centres undefined) gave Sm TGR block 20µM and SARS PLP yeast inactive.
`CCOc1ccc(NC(=O)N2CCC(N3CCCCC3)CC2)cc1` gave Sm TGR block inactive.
O=C1C(NS(=O)(=O)c2cccs2)=C(N2CCOCC2)C(=O)c2ccccc21 was read as Sm TGR block inconclusive and SARS PLP yeast inactive.
`CC(=O)Nc1ccc(Cc2ccncc2)cc1` gave Sm TGR block inactive and SARS PLP yeast inactive.
Screening Cc1cc(C)c(NC(=O)Cn2c(=O)oc3cc(S(=O)(=O)N4CCCCCC4)ccc32)c(C)c1 returned Sm TGR block inactive.
COC(=O)c1cc2oc(C)cc2n1Cc1ccc(Cl)cc1 was read as Sm TGR block inactive.
Screening CCC(=O)N1c2ccccc2CC1C(=O)NCc1ccc(CC)cc1 (centres undefined) returned Sm TGR block inactive.
For Cc1ccc(O)c(C2=Nc3ccccc3N=C(c3cccc(F)c3)C2)c1 the results were Sm TGR block inactive.
CCCCc1c(C)c(C#N)c2nc3ccccc3n2c1Cl was read as Sm TGR block 3.5µM and SARS PLP yeast inactive.
N#CC1(c2ccccc2)CCC(=NNS(=O)(=O)c2ccccc2)CC1 (centres undefined) was read as Sm TGR block 40µM and SARS PLP yeast inactive.
CCOC(=O)C1=C(C)OC(N)=C(C#N)C1c1ccc(OC)c(CSc2ccccn2)c1 (centres undefined) was read as Sm TGR block 25µM and SARS PLP yeast inconclusive.
O=C(COc1ccc(S(=O)(=O)N2CCCCC2)cc1)N1CCN(Cc2ccccc2)CC1 was read as Sm TGR block 28µM and SARS PLP yeast inactive.
Screening C/C(=N\Nc1ccc(S(N)(=O)=O)cc1[N+](=O)[O-])c1ccccc1O returned Sm TGR block inactive and SARS PLP yeast inactive.
`O=C(c1cc(-c2ccco2)nc2ccccc12)N1CCCC(C(F)(F)F)C1` (centres undefined) gave Sm TGR block 35µM and SARS PLP yeast inactive.
Screening Cc1nc(N2N=C(c3ccc(Cl)cc3)CC2c2ccco2)sc1C(=O)N(C)C (centres undefined) returned Sm TGR block inconclusive and SARS PLP yeast inactive.

Assay outcomes as filed in PubChem.
